Z-score and composite z-score data for 13 compounds are collected here from PubChem BioAssay.

Active and inactive are the calls of the source. Unless noted, no rule for the calls is given here.

A short description of assay [1]: resazurin metabolic signal in HepG2 cells – cell-based, resazurin fluorescence, 24 h, PK04 Diversity Set, profiling panel (AID 1172). Also: test concentration not given here. To be noted: HepG2 viability, higher = more signal.
The nature of assay [2]: budding yeast growth changes without added modifier – OD600, strain BY4716, 24 h, basal condition, primary screen (AID 1173). To be noted: S. cerevisiae BY4716 growth, OD600, 24 h; higher = more signal, called active from +8 up or from −8 down.
A short description of assay [3]: viability profiling in MM1S myeloma cells – cell-based, resazurin fluorescence, basal, 24 h, PK04 Diversity Set, profiling panel (AID 1174).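 Also: MM1S multiple myeloma cell line; test concentration not given here.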 To be noted: higher = more signal, called active from +8 up or from −8 down. (The colour change of resazurin is a common sign of viable cells or microbes.)
The target in assay [4] is Dihydroorotate dehydrogenase (quinone), mitochondrial (Plasmodium falciparum (isolate 3D7)) (UniProt Q08210). Put plainly: inhibition of P. falciparum DHODH – biochemical, C-terminal His tag, absorbance 600 nm, primary screen (AID 1175).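 Also: recombinant parasite enzyme with a five histidine tag at its C terminus; test concentration not given here.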 To be noted: PfDHODH enzyme, DCIP absorbance 600 nm; higher = more signal, called active from +8 up or from −8 down.
Sequence of Dihydroorotate dehydrogenase (quinone), mitochondrial (Plasmodium falciparum (isolate 3D7)) (Q08210 whole entry, looked up): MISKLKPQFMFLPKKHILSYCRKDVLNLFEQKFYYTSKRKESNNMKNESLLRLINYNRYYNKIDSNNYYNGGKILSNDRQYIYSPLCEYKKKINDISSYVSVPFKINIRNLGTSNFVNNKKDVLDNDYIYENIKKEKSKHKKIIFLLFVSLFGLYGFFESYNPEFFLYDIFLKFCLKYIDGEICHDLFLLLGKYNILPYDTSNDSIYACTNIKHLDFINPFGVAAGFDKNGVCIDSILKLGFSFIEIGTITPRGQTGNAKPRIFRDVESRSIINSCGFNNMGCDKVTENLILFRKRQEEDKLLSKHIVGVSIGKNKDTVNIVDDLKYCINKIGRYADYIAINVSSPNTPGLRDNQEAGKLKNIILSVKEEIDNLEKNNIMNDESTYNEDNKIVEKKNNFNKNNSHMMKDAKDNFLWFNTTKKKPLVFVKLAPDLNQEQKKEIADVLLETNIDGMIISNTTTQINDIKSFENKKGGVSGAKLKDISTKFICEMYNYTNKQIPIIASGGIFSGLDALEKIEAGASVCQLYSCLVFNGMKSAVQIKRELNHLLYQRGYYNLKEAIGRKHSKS
The nature of assay [5]: inhibition of PAO1 biofilm formation – strain PAO1, LB-PBS medium, absorbance 600 nm, primary screen (AID 1176). Also: test concentration not given here. To be noted: P. aeruginosa PAO1 growth/biofilm, A600, 12 h; higher = more signal.
Assay [6] in a line: growth modulation of vineyard yeast isolate – strain RM11-1a, OD600, basal, 24 h, primary screen (AID 1177).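 Also: cultures grown under basal conditions with no added stressor; test concentration not given here.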 To be noted: S. cerevisiae RM11-1a growth, OD600, 24 h; higher = more signal, called active from +8 up or from −8 down.
Assay [7] is described as follows: growth of efflux-deficient E. coli DRC39 – strain DRC39, OD650, 24 h, E. coli filamentation inducers, primary screen (AID 1178).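 Also: growth measured as culture turbidity by optical density at 650 nm; test concentration not given here.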 To be noted: E. coli DRC39 acrAB, higher = more signal, called active from +8 up or from −8 down.
The nature of assay [8]: growth of efflux-deficient E. coli DRC39 – strain DRC39, OD650, 48 h, E. coli filamentation inducers, primary screen (AID 1179).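 Also: screen aims at cell division blockers that make cells filament.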 To be noted: E. coli DRC39 delta-acrAB growth, higher = more signal, called active from +8 up or from −8 down.
Assay [9] can be described thus: viability profiling in RPMI8226 myeloma cells – cell-based, resazurin fluorescence, basal, 24 h, PK04 Diversity Set, profiling panel (AID 1180).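 Also: RPMI8826 multiple myeloma cell line at 5000 cells per well; test concentration not given here.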 To be noted: higher = more signal.
Assay [10] deals with E3 ubiquitin-protein ligase XIAP (Homo sapiens) (UniProt P98170). Description: small molecules binding XIAP protein – biophysical, small-molecule microarray, fluorescence 635 nm, primary screen (AID 1181).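 Also: score merges 667 nm emission and signal to noise over triplicate slides.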 To be noted: higher = more signal.
Sequence of E3 ubiquitin-protein ligase XIAP (Homo sapiens) (P98170 whole entry, looked up): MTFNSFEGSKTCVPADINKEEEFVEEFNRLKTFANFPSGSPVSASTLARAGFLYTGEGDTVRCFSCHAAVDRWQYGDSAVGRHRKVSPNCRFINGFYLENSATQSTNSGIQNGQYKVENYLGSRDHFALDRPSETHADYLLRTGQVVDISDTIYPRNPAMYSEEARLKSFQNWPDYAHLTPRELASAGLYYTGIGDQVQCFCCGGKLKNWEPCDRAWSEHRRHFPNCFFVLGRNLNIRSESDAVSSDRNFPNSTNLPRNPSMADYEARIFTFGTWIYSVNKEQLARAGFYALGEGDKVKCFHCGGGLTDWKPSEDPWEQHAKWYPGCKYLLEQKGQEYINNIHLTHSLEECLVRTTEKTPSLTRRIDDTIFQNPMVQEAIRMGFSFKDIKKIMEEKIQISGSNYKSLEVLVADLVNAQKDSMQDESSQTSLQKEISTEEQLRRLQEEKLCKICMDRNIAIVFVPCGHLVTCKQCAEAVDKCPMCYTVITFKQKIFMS

For the compound `CC(C)(C)N1CC=CC23O[C@@H]4C=CCCOC(=O)C4[C@H]2C(=O)N(CCCCCO)[C@@H]3C1=O` (stereo not given in full), the z-score in [1] was -0.214; in assay [2] it was -0.312 (inactive); in assay [3], 0.287 (inactive); in assay [5] it was -0.36 (inactive); in assay [6], 0.449 (inactive); in assay [7] it was 0.251 (inactive). Further, the z-score in assay [8] was 0.762 (inactive); in assay [9], 0.384. Also, the composite z-score in assay [4] was -0.16 (inactive); in assay [10], 0.329.
Consider `CC(CCN1CCc2nc(-c3ccccc3)c(-c3ccccc3)cc2C1)=NO[C@H](C)c1cn([C@@H]2COC[C@H]2O)nn1`, for which the z-score in assay [1] was -0.233; in [2], -0.799 (inactive); in [3], -0.869 (inactive); in [5], 0.408 (inactive); in assay [6], -0.462 (inactive); in assay [7], 0.532 (inactive). Moreover, the z-score was 0.705 (inactive) in [8] and -0.639 in assay [9]. Further, the composite z-score in assay [4] was -0.0119 (inactive); in [10], 0.063.
For the compound `COc1ccc(O[C@H]2C=C[C@@H](c3ccccc3)O[C@@H]2COC(=O)CCC(C)=NOC[C@@H](C)[C@H](OCc2ccccc2)C(C)C)cc1`, the z-score in assay [1] was 0.85; in assay [2], 0.445 (inactive); in assay [3] it was 0.24 (inactive); in assay [5], -0.598 (inactive); in assay [6], 0.659 (inactive); in assay [7], 0.394 (inactive). Besides, the results for the z-score in assay [8] and in [9] were -0.9 (inactive) and 0.0668, respectively. Further, the composite z-score in assay [4] is -0.926 (inactive); in assay [10] it was 0.552.
Consider `CCCCCCc1nc(CCCc2cc3c(c(CCCCCC)n2)[Si](C(C)C)(C(C)C)O[C@H]3c2ccccc2)cc2c1[Si](C(C)C)(C(C)C)O[C@H]2c1ccccc1`, for which the z-score in assay [1] is 0.0054; in assay [2], 1.33 (inactive); in assay [3], -0.582 (inactive); in assay [5] it was 0.0793 (inactive); in assay [6], -0.879 (inactive); in assay [7], -0.631 (inactive). Further, the z-score in assay [8] is -0.981 (inactive); in assay [9], -0.465. For the same compound, the composite z-score was -0.347 (inactive) in assay [4] and -0.117 in assay [10].
As for `CO[C@@H]1COC(=O)CC=C[C@@H](C)[C@@H]2C=C[C@H](O)[C@@H](COC(=O)[C@H](C)NC(=O)CC=C[C@H]1C)O2`, the z-score was 0.592 in [1]; -0.0997 (inactive) in [2]; 0.945 (inactive) in [3]; -0.786 (inactive) in [5]; -1 (inactive) in assay [6]; 0.574 (inactive) in assay [7]. The z-score in assay [8] was -0.637 (inactive); in [9], 1.61. The composite z-score was -1.15 (inactive) in assay [4] and -0.102 in [10].
With `CCOC(=O)[C@H](CC(C)C)NC(=O)CCC1CC(OC(=O)NCc2cccc3ccccc23)CC2(CCCC(COC(=O)NCCc3ccccc3OC)O2)O1` (stereo not given in full), the z-score is 0.563 in assay [1]; -0.581 (inactive) in assay [2]; 0.072 (inactive) in assay [3]; 0.684 (inactive) in assay [5]; -0.0922 (inactive) in [6]; -0.436 (inactive) in assay [7]. The z-score in [8] was -0.141 (inactive); in assay [9], -0.31. Also, the composite z-score in [4] is -0.987 (inactive); in assay [10] it was -0.134.
`C[C@H](c1ccccc1)N1C(=O)[C@H]2[C@@H]3C(=CC[C@H]2C1=O)C(=O)[C@H]1O[C@H]1[C@H]3O`: the z-score was -2.54 in [1]; -3.82 (inactive) in assay [2]; -8.01 (active) in assay [3]; -0.993 (inactive) in [5]; -0.141 (inactive) in [6]; 0.144 (inactive) in [7]. For the same compound, the z-score in assay [8] is 0.494 (inactive); in [9], -5.33. In addition, the composite z-score is -1.74 (inactive) in assay [4] and 0.288 in [10].
On to `O=C1[C@H]2[C@H]3[C@H](O)[C@H](O)CC(=NOC[C@@H](O)COCc4ccco4)[C@H]3CC[C@H]2C(=O)N1C1CCCCC1`, for which the z-score in assay [1] is 0.0194; in assay [2], -0.563 (inactive); in assay [3], -0.304 (inactive); in assay [5], 0.188 (inactive); in assay [6] it was -0.479 (inactive); in [7], 0.426 (inactive). Moreover, the values for the z-score in assay [8] and in [9] were -0.0377 (inactive) and -0.263, respectively. For the same compound, the composite z-score was -2.13 (inactive) in assay [4] and 0.116 in [10].
With `O=C1[C@H]2[C@H]3[C@H](O)[C@H](O)CC(=NOC[C@@H](O)COCc4ccco4)[C@H]3CC[C@H]2C(=O)N1c1cccc(Oc2ccccc2)c1`, the z-score in assay [1] is 0.957; in assay [2], 0.22 (inactive); in assay [3], -0.654 (inactive); in assay [5], 0.741 (inactive); in assay [6] it was -0.183 (inactive); in assay [7], 0.916 (inactive). The z-score in assay [8] is 1.33 (inactive); in assay [9], -0.192. Besides, the values for the composite z-score in assay [4] and in assay [10] were -0.365 (inactive) and -0.295, respectively.
On to `CO[C@H]1O[C@H](CO)[C@@H](OC(=O)Nc2ccc(C#N)cc2)[C@H](OC(=O)c2cc3ccccc3[nH]2)[C@H]1OC(=O)c1cc2ccccc2[nH]1`, for which the z-score in [1] was -0.115; in [2] it was -1.05 (inactive); in assay [3], -1.76 (inactive); in assay [5], 1.63 (inactive); in assay [6], -1.67 (inactive); in [7], 2.96 (inactive). Also, the z-score in assay [8] was 2.93 (inactive); in assay [9] it was -1.7. For the same compound, the composite z-score in assay [4] was -1.68 (inactive); in [10], -0.0448.
In the case of `COc1cccc([C@@H]2Oc3ccc(Br)cc3C(=O)[C@H]2O)c1`, the z-score in assay [1] is -0.41; in assay [2], -14.5 (active); in assay [3], -1.99 (inactive); in assay [5] it was -0.0782 (inactive); in assay [6] it was -0.361 (inactive); in [7], 0.255 (inactive). Besides, the results for the z-score in [8] and in assay [9] were 0.139 (inactive) and -1.02, respectively. The composite z-score was -0.071 (inactive) in assay [4] and -0.391 in [10].
For `COc1ccc(O[C@H]2C=C[C@@H](c3ccccc3)O[C@@H]2COC(=O)CCC(C)=NOC(C)CN2CCCCc3nc(C)c(C)cc32)cc1` (stereo not given in full), the z-score in [1] was 0.957; in assay [2], 0.756 (inactive); in assay [3], 1.1 (inactive); in [5], -0.279 (inactive); in assay [6], 0.181 (inactive); in assay [7], 0.825 (inactive). The z-score was 0.42 (inactive) in assay [8] and 0.948 in assay [9]. Further, the composite z-score in [4] is 0.0159 (inactive); in assay [10], 0.533.
For the compound `COCCOC(=O)N1C(=O)[C@@]2(c3cc(C#Cc4ccc(OC)cc4)ccc31)[C@H](c1ccc(O)cc1)N1[C@H](c3ccccc3)[C@H](c3ccccc3)OC(=O)[C@H]1[C@@H]2C(N)=O`, the z-score was -0.422 in [1]; -0.306 (inactive) in assay [2]; -1.02 (inactive) in [3]; 0.898 (inactive) in assay [5]; 0.0054 (inactive) in assay [6]; 0.761 (inactive) in assay [7]. Moreover, the z-score in assay [8] was 0.0669 (inactive); in assay [9], -2.3. Besides, the values for the composite z-score in [4] and in assay [10] were -0.0395 (inactive) and -0.0559, respectively.
